Laboratory results taken from PubChem BioAssay (NCI).
Compounds without any hit were thinned out: in the full panel of roughly 83,000, 20% have a hit.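 Assay: single dose, 48 h. Readout: percent growth (0 = no net growth; negative = cell death). Active: <10.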

How the values were obtained:
Experiment in all cases: NCI-60 one-dose screen, 48 h (100 = growth as untreated, 0 = no growth, -100 = all killed)
Conditions in all cases: 10 µM unless noted
NCI-H226 lung = test system: NCI-H226 lung
NCI-H322M lung = test system: NCI-H322M lung
HOP-62 NSCLC = test system: HOP-62 NSCLC
NCI-H460 lung = test system: NCI-H460 lung
HOP-92 NSCLC = test system: HOP-92 NSCLC
NCI-H522 lung = test system: NCI-H522 lung
A549/ATCC NSCLC = test system: A549/ATCC NSCLC
786-0 renal = test system: 786-0 renal
COLO 205 colon = test system: COLO 205 colon
K-562 leukemia = test system: K-562 leukemia
MALME-3M melanoma = test system: MALME-3M melanoma
MDA-MB-231 breast = test system: MDA-MB-231 breast
RXF 393 renal = test system: RXF 393 renal
SF-268 CNS = test system: SF-268 CNS
SF-295 CNS = test system: SF-295 CNS
SF-539 CNS = test system: SF-539 CNS
UACC-257 melanoma = test system: UACC-257 melanoma
M14 melanoma = test system: M14 melanoma
DU-145 prostate = test system: DU-145 prostate

Measured: growth

COC(=O)C1=C(C)C(=O)CC1
inactive: NCI-H226 lung 109% | NCI-H322M lung 115% | HOP-62 NSCLC 114% | NCI-H460 lung 118% | HOP-92 NSCLC 113% | NCI-H522 lung 101% | A549/ATCC NSCLC 112% | 786-0 renal 108% | COLO 205 colon 141% | K-562 leukemia 96.1% | MALME-3M melanoma 137% | MDA-MB-231 breast 102% | RXF 393 renal 143% | SF-268 CNS 111% | SF-295 CNS 135% | SF-539 CNS 109% | UACC-257 melanoma 110% | M14 melanoma 105%

CC(C)(N)CO[C@H]1C[C@H]2CC[C@@]1(C)C2(C)C
inactive: NCI-H226 lung 88.5% | NCI-H322M lung 96.5% | HOP-62 NSCLC 106% | NCI-H460 lung 97.8% | HOP-92 NSCLC 89.2% | NCI-H522 lung 92.4% | A549/ATCC NSCLC 96.8% | 786-0 renal 97.6% | COLO 205 colon 109% | DU-145 prostate 102% | K-562 leukemia 123% | MALME-3M melanoma 97.1% | RXF 393 renal 87.6% | SF-268 CNS 91.5% | SF-295 CNS 97.7% | SF-539 CNS 99.4% | UACC-257 melanoma 97.1% | M14 melanoma 90%

CC(C)N1CC(=O)N2CSCC2C1=O (stereo unspecified)
inactive: NCI-H226 lung 104% | NCI-H322M lung 115% | HOP-62 NSCLC 111% | NCI-H460 lung 108% | HOP-92 NSCLC 126% | NCI-H522 lung 102% | A549/ATCC NSCLC 103% | 786-0 renal 107% | COLO 205 colon 114% | DU-145 prostate 107% | K-562 leukemia 104% | MDA-MB-231 breast 120% | RXF 393 renal 104% | SF-268 CNS 106% | SF-295 CNS 105% | SF-539 CNS 97.6% | UACC-257 melanoma 108% | M14 melanoma 104%

Nc1cc(F)ccc1[N+](=O)[O-]
inactive: NCI-H226 lung 95.9% | NCI-H322M lung 92.6% | HOP-62 NSCLC 110% | NCI-H460 lung 103% | HOP-92 NSCLC 89.5% | NCI-H522 lung 106% | A549/ATCC NSCLC 116% | 786-0 renal 94.1% | DU-145 prostate 117% | K-562 leukemia 114% | MALME-3M melanoma 108% | MDA-MB-231 breast 105% | RXF 393 renal 94.3% | SF-268 CNS 111% | SF-295 CNS 108% | SF-539 CNS 101% | UACC-257 melanoma 118% | M14 melanoma 94.4%

COc1ccc(C)cc1NC(=O)SC(C)C
inactive: NCI-H226 lung 89.6% [100 µM] | NCI-H322M lung 104% [100 µM] | HOP-62 NSCLC 97% [100 µM] | NCI-H460 lung 103% [100 µM] | HOP-92 NSCLC 103% [100 µM] | NCI-H522 lung 88.7% [100 µM] | A549/ATCC NSCLC 104% [100 µM] | 786-0 renal 102% [100 µM] | COLO 205 colon 132% [100 µM] | DU-145 prostate 103% [100 µM] | K-562 leukemia 92.5% [100 µM] | MALME-3M melanoma 98.8% [100 µM] | MDA-MB-231 breast 92.1% [100 µM] | RXF 393 renal 102% [100 µM] | SF-268 CNS 97.3% [100 µM] | SF-295 CNS 105% [100 µM] | SF-539 CNS 97.6% [100 µM] | UACC-257 melanoma 98.8% [100 µM] | M14 melanoma 110% [100 µM]

COc1ccc(C2CC(c3ccccc3)=Nc3ccccc3S2)cc1 (stereo unspecified)
inactive: NCI-H226 lung 98.2% | NCI-H322M lung 90.3% | HOP-62 NSCLC 98.7% | NCI-H460 lung 105% | HOP-92 NSCLC 87.1% | NCI-H522 lung 77.6% | A549/ATCC NSCLC 111% | 786-0 renal 98.2% | COLO 205 colon 97.1% | DU-145 prostate 99.8% | K-562 leukemia 77.9% | MALME-3M melanoma 82.5% | MDA-MB-231 breast 98.9% | SF-268 CNS 105% | SF-539 CNS 111% | UACC-257 melanoma 103% | M14 melanoma 106%

C=C1C(=O)C2CCC1C2 (stereo unspecified)
inactive: NCI-H226 lung 99.8% | NCI-H322M lung 97.5% | HOP-62 NSCLC 102% | NCI-H460 lung 113% | HOP-92 NSCLC 102% | NCI-H522 lung 91.8% | A549/ATCC NSCLC 98.4% | 786-0 renal 92.8% | COLO 205 colon 112% | DU-145 prostate 98.4% | K-562 leukemia 92.6% | MALME-3M melanoma 93.6% | MDA-MB-231 breast 103% | RXF 393 renal 112% | SF-268 CNS 88.9% | SF-295 CNS 102% | SF-539 CNS 105% | UACC-257 melanoma 105% | M14 melanoma 96.5%

C=CC1=NC(C)(C)CC(C)O1 (stereo unspecified)
inactive: NCI-H226 lung 111% | NCI-H322M lung 108% | HOP-62 NSCLC 110% | NCI-H460 lung 104% | HOP-92 NSCLC 105% | NCI-H522 lung 97.5% | A549/ATCC NSCLC 104% | 786-0 renal 103% | COLO 205 colon 116% | DU-145 prostate 113% | K-562 leukemia 107% | MALME-3M melanoma 107% | MDA-MB-231 breast 110% | SF-268 CNS 109% | SF-539 CNS 97.8% | UACC-257 melanoma 95.4% | M14 melanoma 112%

C=CCN1CCCC1=O
inactive: NCI-H226 lung 102% | NCI-H322M lung 89.3% | HOP-62 NSCLC 106% | NCI-H460 lung 105% | HOP-92 NSCLC 99.6% | NCI-H522 lung 101% | A549/ATCC NSCLC 112% | 786-0 renal 105% | DU-145 prostate 114% | K-562 leukemia 86.7% | MALME-3M melanoma 96.9% | MDA-MB-231 breast 94.7% | RXF 393 renal 128% | SF-268 CNS 108% | SF-295 CNS 98.3% | SF-539 CNS 93% | UACC-257 melanoma 119% | M14 melanoma 98.8%

CCc1ccccc1C(=O)N(CC)CC
inactive: NCI-H226 lung 95.4% | NCI-H322M lung 105% | HOP-62 NSCLC 103% | NCI-H460 lung 104% | HOP-92 NSCLC 107% | NCI-H522 lung 105% | A549/ATCC NSCLC 97.1% | 786-0 renal 101% | DU-145 prostate 104% | K-562 leukemia 106% | MALME-3M melanoma 102% | MDA-MB-231 breast 100% | SF-268 CNS 97.5% | SF-295 CNS 97.6% | SF-539 CNS 94.9% | UACC-257 melanoma 103% | M14 melanoma 103%

COc1cc(-c2ccc(NC(=O)CC(C)=O)c(OC)c2)ccc1NC(=O)CC(C)=O
inactive: NCI-H226 lung 91.4% | NCI-H322M lung 102% | HOP-62 NSCLC 98% | NCI-H460 lung 109% | HOP-92 NSCLC 98.2% | NCI-H522 lung 95.5% | A549/ATCC NSCLC 88.5% | 786-0 renal 105% | COLO 205 colon 115% | DU-145 prostate 111% | K-562 leukemia 98% | MALME-3M melanoma 97.3% | MDA-MB-231 breast 101% | RXF 393 renal 113% | SF-268 CNS 107% | SF-295 CNS 101% | SF-539 CNS 97.6% | UACC-257 melanoma 89.3% | M14 melanoma 104%

CC(=O)C1C(=O)C(=O)N(c2cccc([N+](=O)[O-])c2)C1=O (stereo unspecified)
inactive: NCI-H226 lung 92.3% | NCI-H322M lung 114% | HOP-62 NSCLC 105% | NCI-H460 lung 105% | HOP-92 NSCLC 95.6% | NCI-H522 lung 104% | A549/ATCC NSCLC 109% | 786-0 renal 96.8% | COLO 205 colon 111% | K-562 leukemia 112% | MALME-3M melanoma 124% | MDA-MB-231 breast 107% | RXF 393 renal 110% | SF-268 CNS 109% | SF-295 CNS 107% | SF-539 CNS 108% | UACC-257 melanoma 97.4% | M14 melanoma 104%

NS(=O)(=O)c1cc(=O)[nH]c(=O)[nH]1
inactive: NCI-H226 lung 109% | NCI-H322M lung 93.7% | HOP-62 NSCLC 107% | NCI-H460 lung 111% | NCI-H522 lung 74.5% | A549/ATCC NSCLC 115% | 786-0 renal 105% | COLO 205 colon 117% | DU-145 prostate 114% | K-562 leukemia 131% | MALME-3M melanoma 90.7% | MDA-MB-231 breast 115% | SF-268 CNS 110% | SF-295 CNS 109% | SF-539 CNS 111% | UACC-257 melanoma 113% | M14 melanoma 102%

CS(=O)(=O)c1ccc(/C=C\C(=O)O)cc1
inactive: NCI-H226 lung 96.1% | NCI-H322M lung 108% | HOP-62 NSCLC 99.5% | NCI-H460 lung 94.3% | HOP-92 NSCLC 94% | NCI-H522 lung 99.5% | A549/ATCC NSCLC 106% | 786-0 renal 108% | COLO 205 colon 109% | DU-145 prostate 104% | K-562 leukemia 122% | MDA-MB-231 breast 110% | RXF 393 renal 95.7% | SF-268 CNS 94.1% | SF-295 CNS 103% | SF-539 CNS 91.8% | UACC-257 melanoma 99.7% | M14 melanoma 94.9%

C/C(=N\Nc1ccc([N+](=O)[O-])cc1[N+](=O)[O-])c1ccc(Br)cc1
inactive: NCI-H226 lung 96.6% | NCI-H322M lung 106% | HOP-62 NSCLC 108% | NCI-H460 lung 99.2% | HOP-92 NSCLC 94.5% | NCI-H522 lung 85.5% | A549/ATCC NSCLC 84.8% | 786-0 renal 99.4% | COLO 205 colon 104% | DU-145 prostate 103% | K-562 leukemia 98.7% | MALME-3M melanoma 107% | MDA-MB-231 breast 91.5% | RXF 393 renal 106% | SF-268 CNS 97.2% | SF-295 CNS 94.4% | SF-539 CNS 106% | UACC-257 melanoma 87.9% | M14 melanoma 106%

S=c1nc2[nH]c3ccccc3c2n[nH]1
inactive: NCI-H226 lung 83.1% | NCI-H322M lung 98.9% | NCI-H460 lung 99.5% | HOP-92 NSCLC 55.7% | NCI-H522 lung 108% | A549/ATCC NSCLC 104% | 786-0 renal 109% | COLO 205 colon 108% | DU-145 prostate 102% | K-562 leukemia 106% | MALME-3M melanoma 97.7% | MDA-MB-231 breast 86.6% | SF-268 CNS 87.6% | SF-295 CNS 72% | SF-539 CNS 85.1% | UACC-257 melanoma 107% | M14 melanoma 107%

O=c1[nH]c(=O)c2cc(Cl)cc(Cl)c2[nH]1
inactive: NCI-H226 lung 96.8% | NCI-H322M lung 94.8% | HOP-62 NSCLC 113% | NCI-H460 lung 112% | HOP-92 NSCLC 104% | NCI-H522 lung 99.7% | A549/ATCC NSCLC 108% | 786-0 renal 101% | COLO 205 colon 117% | DU-145 prostate 136% | K-562 leukemia 106% | MALME-3M melanoma 116% | MDA-MB-231 breast 107% | RXF 393 renal 113% | SF-268 CNS 109% | SF-295 CNS 114% | SF-539 CNS 99.5% | UACC-257 melanoma 93% | M14 melanoma 102%
